From PubChem BioAssay (Tox21)
Results filed as inconclusive are left out. Activity calls are given as the source filed them. Unless noted, calls come from the whole dose curve; as a rule, active = well fitted curve in the direction sought with a large enough effect in the repeat runs; inconclusive = weak or mixed curves; inactive = no such curve, though single readings can be large; an effect the other way counts as inactive or inconclusive.

Columns and labels:
[1] = qHTS assay to identify small molecule antagonists of the vitamin D receptor (VDR) signaling pathway - cell viability counter screen (AID 743225); note: nearly all actives have a fitted effect of over 50% in size; note: potency is the fitted concentration of half-maximal effect
Outline: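 VDR-UAS-bla HEK 293T cells were plated and incubated 4 h at 37C, then dosed with compound plus 3 nM (final) 1-alpha,25-dihydroxyvitamin D3 for 16 h. After the 2 h beta-lactamase read, viability in the same wells was read as CellTiter-Glo luminescence after 30 min at room temperature.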

[2] = target: Nuclear receptor ROR-gamma (Homo sapiens) (UniProt P51449); test: qHTS assay to identify small molecule antagonists of the retinoid-related orphan receptor gamma (ROR-gamma) signaling pathway (AID 1159521; note: potency is the fitted concentration of half-maximal effect; nearly all actives have a fitted effect of over 50% in size)
Outline: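 Tet-on ROR-gamma CHO cells with ROR response element-luciferase reporter; compounds added 2 hr before 1 uM doxycycline induction, then 16 hr at 37 C. Antagonism scored as decreased ONE-Glo luminescence.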

[3] = qHTS assay to identify small molecule antagonists of the retinoic acid receptor (RAR) signaling pathway (AID 1159552; note: nearly all actives have a fitted effect of over 50% in size)
Outline: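 Retinol signaling pathway inhibitors screened in C3RL4 RARE-luciferase reporter cells seeded overnight at 37 C, then compounds added with 1 uM (final) retinol as pathway substrate. After 6 hr at 37 C, luciferase luminescence read after 30 min at room temperature.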

[4] = target: Luciferin 4-monooxygenase (Photinus pyralis) (UniProt P08659); test: qHTS assay to identify small molecule inhibitors of firefly luciferase (AID 1224835); note: nearly all actives have a fitted effect of over 25% in size; note: potency is the fitted concentration of half-maximal effect
Outline: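 Quantitative HTS format; KM concentrations of both substrates. Purified P. pyralis FLuc activity quantified from luminescence images.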

[5] = qHTS assay to identify small molecule antagonists of the estrogen related receptor (ERR) signaling pathway - cell viability counter screen (AID 1224818); note: potency is the fitted concentration of half-maximal effect;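 note: viability measured after 17.5 h of compound exposure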
Outline: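 In the same ERR cell assay, compound-treated wells (17.5 h, 37 C) were multiplexed with a fluorogenic viability reagent, CellTiter-Fluor, read after 30 min to flag cytotoxic substances.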

[6] = qHTS assay to identify small molecule antagonists of the estrogen related receptor (ERR) signaling pathway (AID 1224819; note: nearly all actives have a fitted effect of over 50% in size; note: potency is the fitted concentration of half-maximal effect)
Outline: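 qHTS in ERR cells, 2,000/well, 1536 format. Cpd (DMSO) added after 6 h settle, 18 h 37 C. One-Glo luminescence, 30 min RT.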

[7] = qHTS assay to identify small molecule agonists of the estrogen related receptor (ERR) signaling pathway (AID 1224820); note: potency is the fitted concentration of half-maximal effect
Outline: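 ERR reporter cells (NTP line) plated 2,000/well, incubated 6 h at 37 C/5% CO2, then pinned with compounds in DMSO and held 18 h at 37 C. One-Glo added; luminescence read after 30 min at room temperature.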

[8] = tested on: estrogen-related receptor alpha (ERRalpha) with PGC-1alpha coactivator, human; test: qHTS assay to identify small molecule antagonists of the estrogen related receptor signaling pathway with the pleiotropic PPARgamma coactivator (PGC) (AID 1224821; calls by dose curve)
Outline: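 Cells engineered for PGC/ERR signalling (line from NTP) were plated 6 h at 37 C/5% CO2, then exposed to DMSO-dissolved compound for 18 h at 37 C. Luciferase activity was read by One-Glo luminescence after 30 min at room temperature.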

[9] = qHTS assay to identify small molecule antagonists of the estrogen related receptor signaling pathway with the pleiotropic PPARgamma coactivator (PGC) cell viability counter screen (AID 1224822; note: series mostly up to about 46 µM)
Outline: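 Compounds in DMSO, with positive and negative controls, were applied to PGC/ERR cells (2,000/well) and left 17.5 h at 37 C before CellTiter-Fluor detection.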

[10] = qHTS assay to identify small molecule agonists of the RXR signaling pathway - cell viability counter screen (AID 1159529); note: nearly all actives have a fitted effect of over 50% in size; note: potency is the fitted concentration of half-maximal effect
Outline: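 RXR-alpha-UAS-bla HEK 293T cells in medium with 2% charcoal-stripped FBS were pre-incubated 5 hr, then compound-treated 16 hr at 37 C. Viability was read by CellTiter-Glo luminescence in the same wells as the beta-lactamase assay, with tetraoctyl ammonium bromide as positive control.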

[11] = qHTS assay to identify small molecule antagonists of the estrogen related receptor (ERR) signaling pathway from Tox21 library - cell viability counter screen (AID 1224834); note: nearly all actives have a fitted effect of over 30% in size; note: potency is the fitted concentration of half-maximal effect
Outline: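 CellTiter-Fluor fluorescence measured; ERR cells; 17.5 h compound incubation at 37 C; 30 min reagent step.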

[12] = qHTS assay to identify small molecule agonists of the constitutive androstane receptor (CAR) signaling pathway - cell viability counter screen (AID 1224836); note: series mostly up to about 92 µM; nearly all actives have a fitted effect of over 45% in size
Outline: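 HepG2 cells stably carrying hCAR and a CYP2B6-2.2kb reporter; 15-concentration compounds plus PK11195 (final 0.75 uM), 23 hr at 37 C/5% CO2. Viability read by CellTiter-Fluor fluorescence.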

[13] = qHTS assay to identify small molecule agonists of the AP-1 signaling pathway - cell viability counter screen (AID 1159525; calls by dose curve; note: nearly all actives have a fitted effect of over 55% in size; note: potency is the fitted concentration of half-maximal effect)
Outline: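 ME-180 AP-1-bla, 2500 cells/well, Opti-MEM + 0.5% dialyzed FBS; overnight 37 °C; cpd 15-pt titration, 5 h 37 °C; CellTiter-Glo 30 min RT; luminescence read; normalised to TOAB and DMSO controls.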

[14] = qHTS assay to identify small molecule agonists of the AP-1 signaling pathway (AID 1159526; calls by dose curve; note: potency is the fitted concentration of half-maximal effect)
[15] = target: Retinoic acid receptor RXR-alpha (Homo sapiens) (UniProt P19793); test: qHTS assay to identify small molecule agonists of the RXR signaling pathway (AID 1159527; calls by dose curve; note: nearly all actives have a fitted effect of over 35% in size)
Outline: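 GeneBLAzer RXR-alpha-UAS-bla HEK 293T cells in 2% charcoal-stripped FBS medium were exposed to compounds for 16 hr at 37 C in agonist mode. Beta-lactamase reporter read as 460/530 nm FRET ratio after 2 hr substrate loading.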

[16] = qHTS assay to identify small molecule antagonists of the retinoid acid receptor (RAR) signaling pathway - cell viability counter screen (AID 1159551); note: nearly all actives have a fitted effect of over 35% in size
Outline: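 Seed C3RL4 cells; next day add compound, then retinol to 1 uM final; incubate 6 h at 37 C; add CellTiter-Glo; read luminescence after 30 min at RT.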

[17] = qHTS assay to identify small molecule antagonists of the constitutive androstane receptor (CAR) signaling pathway - cell viability counter screen (AID 1224837); note: series mostly up to about 92 µM; nearly all actives have a fitted effect of over 45% in size
Outline: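 Using CellTiter-Fluor, viability is scored in HepG2 cells stably carrying hCAR and a 2.2kb CYP2B6 reporter after 23 hr compound exposure across 15 concentrations, with CITCO present at 50 nM.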

[18] = qHTS assay to identify small molecule agonists of the estrogen related receptor signaling pathway with the pleiotropic PPARgamma coactivator (PGC) (AID 1224823)
Outline: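 PGC/ERR reporter cells were seeded, rested 6 h at 37 C/5% CO2, then exposed to compounds in DMSO by pin transfer for 18 h at 37 C. Luciferase activity was read as luminescence after One-Glo reagent and 30 min at room temperature.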

[19] = qHTS assay to identify small molecule agonists of the retinoic acid receptor (RAR) signaling pathway (AID 1159553); note: potency is the fitted concentration of half-maximal effect
Outline: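 Activation of retinol signaling was monitored via a RARE luciferase reporter in C3RL4 cells. After 6 hr compound treatment at 37 C, detection reagent was added for 30 min at room temperature before luminescence reading.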

Measured: Potency

Chain of Retinoic acid receptor RXR-alpha (Homo sapiens) (P19793 whole entry, looked up): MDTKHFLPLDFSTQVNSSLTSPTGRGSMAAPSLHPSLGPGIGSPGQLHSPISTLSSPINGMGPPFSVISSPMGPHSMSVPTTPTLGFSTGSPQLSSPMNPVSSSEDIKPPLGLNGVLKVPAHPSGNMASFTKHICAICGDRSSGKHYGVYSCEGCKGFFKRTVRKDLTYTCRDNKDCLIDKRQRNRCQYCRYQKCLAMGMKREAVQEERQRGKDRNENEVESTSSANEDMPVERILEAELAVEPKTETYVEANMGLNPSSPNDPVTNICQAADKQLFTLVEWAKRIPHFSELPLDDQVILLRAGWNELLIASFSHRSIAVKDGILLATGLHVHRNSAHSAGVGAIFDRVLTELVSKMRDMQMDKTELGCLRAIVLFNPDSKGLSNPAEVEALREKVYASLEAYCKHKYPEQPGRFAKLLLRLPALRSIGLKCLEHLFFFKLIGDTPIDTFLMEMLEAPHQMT
Chain of Luciferin 4-monooxygenase (Photinus pyralis) (P08659 whole entry, looked up): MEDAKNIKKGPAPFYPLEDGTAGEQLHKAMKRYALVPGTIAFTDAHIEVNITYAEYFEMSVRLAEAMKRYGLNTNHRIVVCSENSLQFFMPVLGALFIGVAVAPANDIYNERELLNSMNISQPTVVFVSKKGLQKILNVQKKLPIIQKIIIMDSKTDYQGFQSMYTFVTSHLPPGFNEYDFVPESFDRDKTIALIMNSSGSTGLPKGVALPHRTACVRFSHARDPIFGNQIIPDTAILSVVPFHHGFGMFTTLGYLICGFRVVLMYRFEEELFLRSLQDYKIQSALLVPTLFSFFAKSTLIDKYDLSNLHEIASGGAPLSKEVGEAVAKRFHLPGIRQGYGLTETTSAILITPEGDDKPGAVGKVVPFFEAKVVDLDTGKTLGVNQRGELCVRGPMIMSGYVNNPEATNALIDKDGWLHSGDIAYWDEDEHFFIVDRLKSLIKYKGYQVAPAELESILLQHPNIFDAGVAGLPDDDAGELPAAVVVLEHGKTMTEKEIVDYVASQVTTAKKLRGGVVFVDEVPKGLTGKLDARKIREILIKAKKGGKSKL

CCCCCCCC/C=C\CCCCCCCC(=O)N(CCO)CCO
inactive: [1] | [3] | [4]
active: [2] 30.5 µM

O=C(Nc1ccc2[nH]ncc2c1)C1CCC1
active: [7] 12.8 µM
inactive: [5] | [6] | [8] | [9]

COc1cccc(-c2ccc(/C=C\CN3CCCCCC3)cc2Cl)c1
inactive: [11] | [4] | [12]
active: [10] 43.4 µM

CN(C[C@@H](CC[N+]12CCC(C3CCCCC3)(CC1)CC2)c1ccc(Cl)c(Cl)c1)C(=O)c1cc(C(F)(F)F)cc(C(F)(F)F)c1
inactive: [4]
active: [1] 27.5 µM | [13] 43.6 µM | [10] 17.4 µM | [11] 48.6 µM

C1CCSC1
inactive: [13] | [14] | [15] | [16] | [3] | [11] | [4] | [12] | [17]

CC(C)C(=O)C(C)C
inactive: [13] | [14] | [3] | [11] | [4] | [12] | [17]

CCCC(=O)c1cc(O)c(O)cc1O
inactive: [13] | [10] | [5] | [6] | [7] | [8] | [18]
active: [11] 43.3 µM | [4] 31.7 µM

N#Cc1cc2nc(O)c(O)nc2cc1[N+](=O)[O-]
inactive: [5] | [6] | [7] | [8]

N.N.N.N.N.N.N.N.N.N.N.N.N.N.O.O.[Cl-].[Cl-].[Cl-].[Cl-].[Cl-].[Cl-].[Ru+4].[Ru+5].[Ru+5]
inactive: [5]

Nc1c(Br)cc([N+](=O)[O-])cc1Br
inactive: [13] | [14] | [15] | [10] | [16] | [11] | [4] | [12] | [17]

O=[N+]([O-])c1ccc(O)c2ncccc12
inactive: [1] | [3] | [4] | [12] | [17]
active: [2] 29.8 µM | [11] 11.9 µM

Brc1ccc([C@H]2CN3CCSC3=N2)cc1
inactive: [5] | [6] | [7] | [8] | [9]

COc1ccc2c(c1)CCC1C2CC[C@@]2(C)C1CC[C@@H]2NCCCCCCN1C(=O)CCC1=O (stereo partly drawn)
inactive: [5] | [6] | [7] | [8]

CC1=CC[C@@H](C(C)(C)O)CC1
inactive: [13] | [14] | [15] | [10] | [4] | [12]

CN(C)CCCc1cc(C(=O)Nc2ccc(-c3ccncc3)cc2)ccc1O
inactive: [5] | [6] | [7] | [8] | [9]

CCOc1ccc([N+](=O)[O-])cc1
inactive: [12] | [17]
active: [1] 22.2 µM | [13] 49.7 µM | [10] 49.7 µM

C=CC(=O)O[C@H]1C[C@@H]2CC[C@@]1(C)C2(C)C
inactive: [13] | [14] | [15] | [16] | [3] | [11] | [4] | [12]

C=C1C[C@@]23CC[C@H]4[C@@](C)(CCC[C@@]4(C)C(=O)OC4OC(CO)C(O)C(O)C4O)[C@@H]2CC[C@]1(OC1OC(CO)C(O)C(O)C1OC1OC(CO)C(O)C(O)C1O)C3 (stereo partly drawn)
inactive: [5] | [6] | [7]

CNCC[C@H](Oc1ccc(C(F)(F)F)cc1)c1ccccc1
inactive: [5]

CCCCCCC/C=C\CCCCCCCCC(=O)O
inactive: [5] | [6] | [7] | [8] | [9]

COc1cc(OC)c(/C=C2/C(=O)Nc3ccccc32)c(OC)c1
active: [5] 11 µM | [6] 11 µM
inactive: [7]

Cc1ccc(Cl)c(N)c1Cl
active: [10] 49 µM
inactive: [1] | [13] | [16] | [11] | [4] | [12]

O=C1Cc2ccccc2C1
inactive: [3] | [4]

c1ccc2cc3c4ccccc4c4ccccc4c3cc2c1
inactive: [1] | [13] | [15] | [10] | [19] | [11]

O=C1OC(=O)c2cc(-c3ccc4c(c3)C(=O)OC4=O)ccc21
inactive: [1] | [13] | [10] | [16] | [11] | [4] | [12] | [17]

c1ccc(C2CN3CCSC3=N2)cc1 (stereo not drawn)
inactive: [5]

CN1C2CCC1CC(OC(c1ccccc1)c1ccccc1)C2 (stereo not drawn)
inactive: [5] | [6] | [7]

CSc1ccc(O)cc1C
active: [2] 43.3 µM
inactive: [11] | [4] | [12]

O=C1C(SCCO)=C(SCCO)C(=O)c2ccccc21
inactive: [5] | [7]
active: [6] 9.08 µM

Cc1ccc2nc(-c3ccc(N)cc3)sc2c1S(=O)(=O)O
active: [14] 21.5 µM | [19] 0.426 µM | [4] 1.39 µM
inactive: [1] | [13] | [16] | [3] | [11] | [12] | [17]
